Bioassay records as filed in PubChem.
IL-1B inflam inh = blocks inflammasome-driven IL-1 beta release | THP-1 LPS/ATP IL-1B secretion, AlphaLISA, 16 h; stronger effect = lower value | AID 743279 | actives 4.7% (n = 360,000) | activity change, % at 57.5 µM; in the data active means activity change below about -50%; inconclusive means mostly about -30% to -49%
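THP-1 cells pretreated 1 hr with compounds (up to 57.5 uM final), then stimulated with LPS (250 ng/mL final) plus ATP (1.25 mM final); secreted IL-1B measured by AlphaLISA after 16 hr, decreased signal indicating inhibition.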
HT1080 IDH1KD tx = kills HT-1080 cells with IDH1 knockdown. actives 2% (n = 360,000). Potency, µM (titrated, usually from 46.1 µM), usual class: cytotoxic. HT-1080 IDH1 knockdown viability, ATP luminescence, 48 h. AID 686971
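After a 2 h attachment period, IDH1KD HT-1080 cells took pin-transferred compound for 48 h at 37 °C; ATP-based luminescence after 10 min room-temperature reagent incubation reported viability.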
ELG1 repair inh = inhibitors of ELG1-dependent DNA repair in HEK293T cells | HEK293T ELG1-luciferase reporter, luminescence, 16 h; DNA damage induced by 5-fluorouridine | Potency, µM (titrated, usually from 46.1 µM), most hits filed as inhibitors | actives 2.3% (n = 330,000) | AID 504467; further: nearly all actives have a fitted effect of over 55% in size
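Cells (2,000 per well) received 5-fluorouridine plus test compound or DMSO and were incubated 16 hr at 37 °C, 5% CO2. Luciferase activity was read by luminescence 30 min after ONE-Glo addition; signal suppression marked inhibition of damage-induced ELG1 function.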
HT1080-NT tox = kills 2HG-producing HT-1080-NT fibrosarcoma cells; actives 1.6% (n = 360,000); HT-1080-NT fibrosarcoma viability, CellTiter-Glo ATP luminescence, 48 h; Potency, µM (series often up to 46.1 µM), usual class: cytotoxic; AID 686970;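 further: NT is the 2HG producing partner of a matched IDH1 knockdown line; nearly all actives have a fitted effect of over 55% in size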
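A 48-hour cytotoxicity screen used HT-1080-NT cells plated 2 hours before compound delivery. ATP-based CellTiter-Glo luminescence measured viability, normalized to DMSO and no-cell controls.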
TDP1 cell noCPT = qHTS for Inhibitors of human tyrosyl-DNA phosphodiesterase 1 (TDP1): qHTS in cells in absence of CPT; AID 686978, 2013; actives 15% (n = 420,000); DT40 Tdp1-/- hTDP1 cells, no CPT, ATP luminescence, 48 h; Potency, µM (titrated, usually from 46.2 µM), most hits filed as inhibitors; further: nearly all actives have a fitted effect of over 55% in size
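Chicken DT40 Tdp1-/- cells stably complemented with human TDP1 were seeded at 400 cells/well with DMSO in place of 20 nM camptothecin. After compound pinning, cells grew at least 48 hr at 37 °C; viability read by CellTiter-Glo luminescence.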
DT40 TDP1 CPT = growth inhibition of DT40 Tdp1-/-;hTDP1 cells with camptothecin (screen for TDP1 inhibitors); chicken DT40 Tdp1-/-;hTDP1 cells + 20 nM CPT, ATP luminescence, 48 h; actives 12% (n = 420,000); Potency, µM (highest dose often 46.2 µM), usual class: inhibitors; further: nearly all actives have a fitted effect of over 55% in size
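Cell growth measured by CellTiter-Glo luminescence after a minimum 48 h, 37 C compound exposure with 20 nM CPT in Tdp1-knockout DT40 cells stably expressing hTDP1, seeded 400/well; qHTS titration format.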
Hits are given with their value; . = inactive; ? = inconclusive; / = no result given; [ ] = dose if it differs, or a comment. The list is not random: actives were taken first. Their share in the collection is about 19%. Unless noted, the call rests on the fitted dose curve; in most records, active means well fitted curve in the direction sought with a large enough effect; inconclusive means small, poorly fitted or top-dose-only effect, or another doubt; inactive means no such curve, though single readings can be large; an effect the other way counts as inactive or inconclusive.

SMILES	IL-1B inflam inh	HT1080 IDH1KD tx	ELG1 repair inh	HT1080-NT tox	TDP1 cell noCPT	DT40 TDP1 CPT
COc1ccc(S(=O)(=O)N2CCCC2CNC(=O)C(=O)NCCc2ccccc2)cc1 (stereo not given)	.	18.4µM	?	?	7.31µM	7.31µM
COc1cccc(/C=N/Nc2snc(SC)c2C#N)c1O	?	?	?	?	2.6µM	2.9µM
Cn1c(SCC(=O)Nc2ccc3nc(SCC(=O)NC4CC4)sc3c2)nnc1-c1ccccc1	.	.	?	.	?	.
Cc1ccc(C(=O)N(Cc2cccnc2)Cc2cc3cc(C)ccc3n3nnnc23)cc1	.	.	21µM	.	?	18µM
O=C(Nc1ccc(N2CCCC2)c(Cl)c1)c1ccc(Br)o1	.	?	?	?	?	18.4µM
Cc1cc(C)cc(OCC(=O)OCC(=O)NC2CCCCCCC2)c1	.	.	.	.	.	.
CCN(C[C@H]1N[C@@](Cc2ccccc2)(C(=O)OC)[C@H]2C(=O)N(C)C(=O)[C@@H]12)C(C)=O	.	.	.	.	.	.
COc1ccccc1C1CC(c2cccs2)=NN1C(=O)CCC(=O)O (stereo not given)	.	.	.	.	.	.
COc1ccccc1-c1nnc2sc(COc3ccc(Cl)cc3Cl)nn12	-76	.	.	.	?	?
c1ccc2c(C(c3nnnn3-c3ccc4c(c3)OCCO4)N3CCCCC3)ccnc2c1 (stereo not given)	?	.	/	.	?	?
Cc1ccc(S(=O)(=O)CCC(=O)Nc2ccc(Br)cc2)cc1	.	?	.	.	.	?
COCCNC(=O)c1ccc2c(c1)nc(C)n2-c1cccc(F)c1	.	.	?	.	.	.
C[C@H]1CN([C@@H](C)CO)C(=O)c2cc(NS(=O)(=O)c3ccc(Cl)cc3)ccc2O[C@@H]1CN(C)CC1CCCCC1	-56	.	.	.	?	?
Cc1nc(-c2ccc(F)cc2)c(CC(=O)N(C)CC(=O)Nc2ccc(Br)cc2C)s1	.	.	.	.	?	?
COc1ccc(-c2nnn(CC(=O)N3CCN(c4ccccc4OC)CC3)n2)cc1	.	.	23µM	.	?	?
Cc1ccc(C)c(NC(=O)CCN2CCN(c3ccccc3F)CC2)c1	.	.	.	.	?	.
COC(=O)N1C(=O)[C@](c2ccc(OC)cc2)(C(C)C)N1C(=O)OC	-92	.	.	.	16µM	21µM
CC(=O)N1CCCC(C)(C(=O)N(C)Cc2cccc3ccccc23)C1 (stereo not given)	.	.	/	.	?	23.1µM
c1ccc(-n2cnnc2SCc2nc3ccccc3s2)cc1	.	.	?	.	.	.
C=CCOc1ccc(C(=O)Nc2ccccc2C(=O)NCc2cccnc2)cc1	.	23µM	.	21µM	8.2µM	6.5µM
CCCc1cc(CN2CCOCC2)c(O)c(CN2CCOCC2)c1O	?	?	/	.	18µM	15µM
O=C(CN1CCN(c2ccccc2O)CC1)Nc1ccc2c(c1)OCCCO2	-50	.	.	.[9.24 µM]	.	.
CCC(C)(C)C(=O)Nc1ccc(OC)cc1[N+](=O)[O-]	.	.	?	.[9.24 µM]	.	.
Fc1cc(F)cc(-c2oncc2-c2nnnn2-c2ccccc2)c1	.	.	.	.	.	.
O=C(c1ccccc1)c1ccc(OCC(O)CNC2CCCc3ccccc32)cc1 (stereo not given)	.	.	.	.	?	16µM
SMILES	IL-1B inflam inh	HT1080 IDH1KD tx	ELG1 repair inh	HT1080-NT tox	TDP1 cell noCPT	DT40 TDP1 CPT
COc1ncnc2c1ncn2CCCNCc1ccccc1	.	.	/	.	.	.
CC(C)(C)NC(=O)C(c1ccc(F)cc1)N(CC1CCCO1)C(=O)c1csnn1 (stereo not given)	.	.	.	.	.	.
COc1ccc(CNC(=O)C2CCN(S(=O)(=O)c3ccc(Br)s3)CC2)cc1	.	.	?	.	?	.
CC(=O)N1C2=CCCC3CCCCC23c2ccccc21 (stereo not given)	.	.	/	.	26µM	21µM
CCOc1ccc(NC(=S)NC(=O)c2cccnc2)c([N+](=O)[O-])c1	.	.	.	.	.	.
O=C(NCCc1ccc(Cl)cc1)c1ccc(CS(=O)(=O)c2ccc(Cl)cc2)o1	/	/	/	/	?	16µM
Cc1ccnc(Sc2ccc([N+](=O)[O-])cc2[N+](=O)[O-])n1	-103.7	?	?	?	0.581µM	0.731µM
Cc1ccc(-c2nc3ccccc3nc2-c2ccccc2)cc1	.	.	.	.	15µM	?
Cc1nc2ccc(S(=O)(=O)N3CCCCC3)cc2s1	.	.	.	.	.	.
CCOc1cc(/C=C/C(=O)c2ccc(C)cc2)ccc1OCC(=O)N(C)C	-105	?	18µM	.	21µM	18µM
Cn1c(=O)c2c(O)c([N+](=O)[O-])c(=O)n(C)c2n(C)c1=O	.	.	.	.	.	.
Cc1ccc(Cl)cc1N1CCN(C(=O)c2cnn(C)c2C2CCN(C(=O)OC(C)(C)C)CC2)CC1	/	/	/	/	5.8µM	6.5µM
COCCCN1C(=O)C(CC(=O)NC2CCCCC2)CC(C(=O)N2CCCCCC2)=C1C (stereo not given)	/	.	/	.	.	.
Cc1sc(NC(=O)C2=COCCO2)nc1-c1ccc(Cl)cc1	.	.	?	.	20.6µM	?
CCCCOC(=O)C1CN(c2ccccc2)N=C1C(=O)OCC (stereo not given)	.	.	.	.	21µM	23µM
COc1ccc(OCC(=O)Nc2cc(-c3ccccc3F)nn2-c2ccccc2)cc1	/	/	/	/	.	.
Cc1ccc(NC(=O)CN2C(=O)COc3ccc(S(=O)(=O)NC4CCCC4)cc32)cc1Cl	/	/	/	/	.	?
CC(=O)OC1(C(C)=O)CCC2C3CC(C(F)(F)F)C4=CC(=O)CCC4(C)C3CCC21C (stereo not given)	-94	21µM	/	18µM	13µM	?
Cc1ccc2cc(C)c3nnc(SCc4ccc(C(=O)O)cc4)n3c2c1C	.	.	.	.	.	.
COc1cc2nc(NC3CCN(C)CC3)nc(NC3CCN(C)CC3)c2cc1OC	/	.	/	.	?	?
CC(C)NC(=S)NNc1nc2ccccc2s1	.	.	.	.	2.91µM	1.46µM
CC(=O)NC(CC(=O)NNC(=O)c1cccs1)c1ccccc1 (stereo not given)	.	.	?	.	.	.
O=C(O)COc1cccc(NC(=O)c2ccccc2)c1	.	.	.	.	.	.
O=C(NCC1Cc2cccc(-c3ccccn3)c2O1)c1cnn2cccnc12 (stereo not given)	/	/	/	/	.	.
C[C@H](CO)N1C[C@H](C)[C@@H](CN(C)C(=O)NC2CCCCC2)Oc2c(NC(=O)CCC(F)(F)F)cccc2C1=O	.	.	.	.	.	?
